SMILES strings stand for the structures. Results filed as inconclusive are left out. Entries that show only a call come without a potency. Calls of active or inactive are those of the source. Calls come from the whole dose curve.
Potency is the fitted concentration of half-maximal effect.

The nature of the assay: Primary qHTS for Vero E6 cytotoxicity: counterscreen for inhibitors of SARS-S pseudo-typed particle cell entry (AID 1479150). Conditions: cell viability; series mostly up to 57.1 µM. (In general: Quantitative high-throughput screening tests each substance at several concentrations.)
Turning to `CCOC(=O)[C@H](CCc1ccccc1)N[C@@H](C)C(=O)N(CC(=O)O)C1Cc2ccccc2C1`, the Potency result is “inactive”.
On to `C=CCc1ccccc1OCC(O)CNC(C)C` (stereo not drawn), for which the Potency entry was “inactive”.
Regarding `CCOc1ccccc1O[C@H](c1ccccc1)[C@H]1CNCCO1`, the Potency result is “inactive”.
Regarding `C=C1c2cccc(O)c2C(O)=C2C(=O)[C@]3(O)C(O)=C(C(N)=O)C(=O)[C@@H](N(C)C)[C@@H]3[C@@H](O)[C@H]12`, the Potency result is “inactive”.
As to `CCOC(=O)c1cc(=O)c2c(OCC(COc3cccc4oc(C(=O)OCC)cc(=O)c34)OC(=O)[C@@H](N)CCCCN)cccc2o1`, the Potency entry was “inactive”.
On the same count and under the same terms, as for `CCOc1ccc(Cc2nccc3cc(OCC)c(OCC)cc23)cc1OCC`, the figure is 17.8 µM (active).
Regarding `CCCCCCOC(=O)NC(=N)c1ccc(NCc2nc3cc(C(=O)N(CCC(=O)OCC)c4ccccn4)ccc3n2C)cc1`, the Potency result is “inactive”.
Consider `C/C=C/C(=O)N(CC)c1ccccc1C`, for which the Potency result was “inactive”.
The same measure, in the same setting: as for `CC(=O)OCC(=O)NCCCOc1cccc(CN2CCCCC2)c1`, the entry is “inactive”; as for `O=c1[nH]c(=O)n([C@H]2C[C@H](O)[C@@H](CO)O2)cc1C(F)(F)F`, “inactive”.
On the same count and under the same terms, the entry for `Nc1ccn(C2CO[C@H](CO)O2)c(=O)n1` (stereo partly drawn) is “inactive”.
On the same count and under the same terms, as for `CCc1oc2ccccc2c1C(=O)c1cc(Br)c(O)c(Br)c1`, the entry is “inactive”; as for `NC(=O)Cc1cccc(C(=O)c2ccccc2)c1N`, “inactive”; as for `CCCCN1CCCC[C@H]1C(=O)Nc1c(C)cccc1C`, “inactive”.
On to `CCCC(=O)OC[C@@H](OC(=O)CCC)[C@@H](OC(=O)CCC)[C@H](Cn1c2nc(=O)[nH]c(=O)c-2nc2cc(C)c(C)cc21)OC(=O)CCC`, for which the Potency result is “inactive”.
As for `O=c1[nH]c(=O)c2[nH]c(=O)[nH]c2[nH]1`, the outcome is “inactive [at 11.4 µM]”.
Consider `OC(CCN1CCCCC1)(c1ccccc1)c1ccccc1`, for which the Potency result was “inactive”.
Consider `CCN(CC)CCOc1ccccc1C(=O)CCc1ccccc1`, for which the Potency entry is “inactive”.
On the same count and under the same terms, as for `CCOC(=O)c1ccc(OC(=O)CCCCCN=C(N)N)cc1`, the entry is “inactive”; as for `CCOc1ccccc1C(N)=O`, “inactive”; as for `CCN1C(=O)c2ccccc2C1Nc1ccc(OCCN2CCCCC2)cc1` (stereo not drawn), “inactive”.
On to `C#CC1(O)CC[C@H]2[C@@H]3CCC4=CCCC[C@@H]4[C@H]3CC[C@@]21C` (stereo partly drawn), for which the Potency result was “inactive”.
Consider `COC1=C(OC)C(=O)C(CCCCCCCCCCO)=C(C)C1=O`, for which the Potency entry is “inactive”.
Still for that read-out and setting: the entry for `O=C(O)c1ccccc1Nc1cc(Cl)ccc1C(=O)O` is “inactive”; for `COc1ccc2cc3[n+](cc2c1OC)CCc1cc2c(cc1-3)OCO2` it is “inactive”.
As for `CCC1NC(=O)c2cc(S(N)(=O)=O)c(Cl)cc2N1` (stereo not drawn), the Potency entry is “inactive”.
The same measure, in the same setting: the entry for `O=S(=O)(c1cccc2cnccc12)N1CCCNCC1` is “inactive”; for `CCOC(CN1CCN(CC(C)C(=O)c2ccccc2)CC1)c1ccccc1` (stereo not drawn) it is “inactive”.
The same measure, in the same setting: the entry for `NS(=O)(=O)c1cc2c(cc1Cl)CN(C1CCCCC1)C2=O` is “inactive”.
Still for that read-out and setting: the entry for `O=C(OCC(O)CO)c1ccccc1Nc1ccnc2cc(Cl)ccc12` (stereo not drawn) is “inactive”.
In the case of `CCCCCCCCCCCCCCCCC(C(=O)O)C(O)(CC(=O)O)C(=O)O` (stereo not drawn), the Potency entry was “inactive”.
Still for that read-out and setting: as for `Cc1c(-c2ccccc2)oc2c(C(=O)OCCN3CCCCC3)cccc2c1=O`, the entry is “inactive”; as for `Cc1ccc(/C(=C\CN2CCCC2)c2ccccn2)cc1`, “inactive”.
Still for that read-out and setting: the entry for `CCOc1ccc(C(=O)OCCN(CC)CC)cc1` is “inactive”.
For `CCN[C@@H]1C[C@H](N)[C@@H](OC2OC(CN)=CCC2N)[C@H](O)[C@H]1O[C@H]1OC[C@](C)(O)[C@H](NC)[C@H]1O` (stereo partly drawn), the activity change, negative = cytotoxicity is -4.98% [at 0.573 µM] (inactive).
Consider `CN(C)CC[C@@H](c1ccc(Cl)cc1)c1ccccn1`, for which the Potency result was “inactive”.
For the compound `CC(Oc1c(Cl)cccc1Cl)C1=NCCN1` (stereo not drawn), the Potency entry is “inactive”.
The same measure, in the same setting: as for `Cn1cc(C(=O)[C@@H]2CCc3nc[nH]c3C2)c2ccccc21`, the entry is “inactive”.

The values are drawn from PubChem BioAssay (NCATS).
